# Source: PubChem (Broad Institute)
# Shown are actives, neighbours in structure and some others; about 2.4% of the full set was active somewhere.
# C diff HTS: C. difficile growth inhibitors, primary screen, HTS; actives 0.25% (n = 86,000); growth activity, negative = inhibition, % at 16 µg/mL (by protocol); AID 1259249, 2017; Clostridium difficile clinical isolate growth, OD600, 24 h; active compounds read low;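 active = mean growth activity at or below -80% and every replicate also at or below -80%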;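 note: 0% = DMSO wells and -100% = levofloxacin 16 µg/mL wells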
# Pf Dd2 inh: P. falciparum Dd2 growth inhibitors, primary screen, SYBR Green fluorescence, single dose replicates; actives 2.3% (n = 94,000); 72 h; active compounds read low; activity change, % at 10 µM; in the data active = activity change below about -80%
# * hit, by the source's call; nt = no result given.
SMILES,C diff HTS,Pf Dd2 inh
O=C(Cc1ccccn1)N1CC2(C1)[C@H](c1ccccc1)[C@@H](CO)N2Cc1ccccn1,4,-12
CN1c2ccc(Br)cc2[C@@H]2NCC[C@@H]2[C@@H]1CO,1,7
Cc1ccc(OC(=O)N(C)C[C@H]2OCc3ccccc3-c3c(n(C)c4ccccc34)C(=O)N([C@@H](C)CO)C[C@@H]2C)cc1,6,-30
Cc1ccc(OC(=O)N(C)C[C@@H]2OCc3ccccc3-c3c(n(C)c4ccccc34)C(=O)N([C@@H](C)CO)C[C@H]2C)cc1,1,-83*
OC[C@H]1Nc2ccc(C#Cc3cccnc3)cc2[C@H]2NCC[C@H]21,-4,-88*
CCOC(=O)[C@@H]1[C@@H]2NC(=S)N(C)[C@@]1(COCc1ccc(OC)cc1)Oc1ccccc12,5,nt
